Records with an inconclusive call do not appear. Values without a mark were called inactive. Calls follow the shape of the dose curve; as a rule, active = well fitted cell-killing curve with a large enough effect in the repeat runs; inconclusive = weak or mixed curves; inactive = flat fitted curve, though single readings scatter.
Assay: qHTS RealTime-Glo MT Cell Viability Assay in HepG2 cells - 24 hour (AID 1224867); also: nearly all actives have a fitted effect of over 50% in size
Conditions: RealTime-Glo luminescence; series mostly up to 76.8 µM; activity change, negative = cytotoxicity: at the top concentration
How it was run: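 Luminescence read-out: viable HepG2 cells reduce a prosubstrate to a NanoLuc substrate, giving a signal proportional to live cell number. Reads taken at 0, 8, 16, 24, 32 and 40 h of compound exposure at 37 C.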
% is scaled to controls: 0 for no effect and ±100 for the full control effect.

Structure (SMILES)	activity change, negative = cytotoxicity
CCCC(C)C(O)CC (configuration not stated)	0.319%
CC(=O)Nc1ccc(OCCOCCOc2ccc(NC(C)=O)cc2)cc1	1.45% [at 35.3 µM]
CC(C)OC(=O)C(C(=O)OC(C)C)=C1SC=CS1	-9.3% [at 35.3 µM]
COC(=O)N/N=C/c1c[n+]([O-])c2ccccc2[n+]1[O-]	0.0688% [at 35.3 µM]
CN1CCN(C(=O)C2CCCCC2)CC1	2.12% [at 35.3 µM]
C=CCCCCCCCCOC(C)=O	1.7%
CC(=O)c1ccc2ccc3ccccc3c2c1	-3.5%
CN(C)CCCN(C)C	0.293% [at 6.97 µM]
CCCCCCCC(=O)N(C)C	0.665%
CC(=O)c1c(C)cc(C(C)(C)C)cc1C	-9.06%
C=CC(C)(CCC=C(C)C)OC(=O)C(C)C (configuration not stated)	2.59%
CCOC(=O)COc1ccc2c(C)c(CCN(CC)CC)c(=O)oc2c1Cl	0.183% [at 35.3 µM]
O=C(OOC(=O)c1ccccc1)c1ccccc1	4.08% [at 35.3 µM]
COc1ccc(Cl)cc1C	0.5%
Clc1ccc2c(c1)Nc1ccccc1S2	1.19% [at 35.3 µM]
CCN(CC)CC(=O)Oc1ccc(NC(C)=O)cc1	2.11% [at 35.3 µM]
N[C@H]1C(O)O[C@H](CO)[C@@H](O)[C@@H]1O (some centres not stated)	-0.147% [at 35.3 µM]
O=C1Nc2ccccc2C1=O	12.3%
CN(C)c1ccncc1	1.53%

Structure (SMILES)	activity change, negative = cytotoxicity
CN(C)CCc1c[nH]c2ccc(C[C@H]3COC(=O)N3)cc12	-0.0072% [at 35.3 µM]
Cc1nnc(C(=O)NC(C)(C)c2nc(C(=O)NCc3ccc(F)cc3)c(O)c(=O)n2C)o1	-4.72% [at 35.3 µM]
COC(=O)c1c(C)cc(O)c(C)c1O	-0.856%
CCCCS	0.0886%
C[C@@H](CN1CC(=O)NC(=O)C1)N1CC(=O)NC(=O)C1	1.89% [at 35.3 µM]
CCOC(=O)[C@H](CCc1ccccc1)N[C@H]1CS[C@H](c2cccs2)CN(CC(=O)O)C1=O	3% [at 35.3 µM]
CCCCOCCCC	0.66%
N=C(N)N	0.282% [at 35.3 µM]
CCCC(=O)C(CC)Sc1ccoc1C (configuration not stated)	0.635%
C=CCON/C(CCC)=C1\C(=O)CC(C)(C)C(C(=O)OC)=C1O	2%
CC/C=C\CCOC(=O)c1ccccc1	-6.86%
CCCCC(CC)COC(=O)CC#N (configuration not stated)	1.18%
CC/C=C\CCCCCCCCCCOC(C)=O	1.52%
Cc1ccc(OC(=O)CC(C)C)cc1	0.0995%
O=P(O)(O)C(O)(Cc1cccnc1)P(=O)(O)O	3.43% [at 35.3 µM]
CCN1CCN(C(=O)N[C@@H](C(=O)N[C@@H]2C(=O)N3[C@@H]2SC(C)(C)[C@H]3C(=O)O)c2ccccc2)C(=O)C1=O	1.21% [at 35.3 µM]
COc1cc2nc(N3CCN(C(=O)C4CCCO4)CC3)nc(N)c2cc1OC (configuration not stated)	-3.06% [at 35.3 µM]
CC(C)C[P+](C)(CC(C)C)CC(C)C	-1.41%

— PubChem BioAssay (Tox21)
